A selection: hits, their analogues and other compounds. The true share with any hit is near 2.4%.
POLK inh: qHTS for Inhibitors of Polymerase Kappa. purified Pol kappa, fluorescent DNA synthesis assay, 10 min. hit rate 0.53% among 400,000. Potency, µM (top dose mostly 107 µM), most hits filed as inhibitors. DNA polymerase kappa (Homo sapiens), Q9UBT6
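Kinetic fluorescence readout at 0 and 10 min followed reaction start with substrate at 50 nM final. Beforehand, enzyme (10 nM Pol kappa) stood 15 min with compound at room temperature; buffer-only wells were negative controls.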
WRN helicase inh: qHTS for Inhibitors of WRN Helicase | Bifunctional 3'-5' exonuclease/ATP-dependent helicase WRN (Homo sapiens), Q14191 | WRN helicase unwinding, fluorescent forked duplex, kinetic | Potency, µM (series often up to 114 µM), most hits filed as inhibitors | hit rate 0.46% among 360,000 | AID 651768, 2012; also: nearly all actives have a fitted effect of over 55% in size
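Enzyme (20 nM final) and test compound sit together 15 min at room temperature before substrate addition. Substrate is a single-forked duplex oligonucleotide (100 nM) labelled with fluorophore and quencher, with 2 mM ATP; helicase unwinding raises red fluorescence, read kinetically.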
POLB inh: qHTS Assay for Inhibitors of DNA Polymerase Beta. hit rate 1.3% among 340,000. P06746. Potency, µM (doses to about 114 µM), hits mostly inhibitors. Pol beta primer extension/strand displacement, fluorescence kinetic
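Kinetic readout of DNA synthesis with strand displacement by Pol beta. Compound and 10 nM enzyme sit 15 min at room temperature; 50 nM substrate starts the reaction, read immediately and at 10 min.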
FEN1 inh: qHTS Assay for the Inhibitors of Human Flap endonuclease 1 (FEN1) | Recombinant FEN1 flap cleavage, fluorescence, 15 min | P39748 | AID 588795, 2011 | Potency, µM (top dose mostly 114 µM), actives largely listed as inhibitors | hit rate 0.35% among 390,000; also: nearly all actives have a fitted effect of over 65% in size
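With each library titrated from low to high concentration, compounds met 10 nM FEN1 for 15 min at room temperature before 50 nM substrate was added; readings at 0 and 15 min fed four-parameter Hill curve fits.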
Pol eta inh: qHTS for Inhibitors of Polymerase Eta. DNA polymerase eta (Homo sapiens), Q9Y253. recombinant Pol eta, fluorescent DNA replication assay. Potency, µM (highest dose often 114 µM), hits mostly inhibitors. hit rate 1.2% among 390,000
Target sequence (Q9Y253 whole entry, looked up): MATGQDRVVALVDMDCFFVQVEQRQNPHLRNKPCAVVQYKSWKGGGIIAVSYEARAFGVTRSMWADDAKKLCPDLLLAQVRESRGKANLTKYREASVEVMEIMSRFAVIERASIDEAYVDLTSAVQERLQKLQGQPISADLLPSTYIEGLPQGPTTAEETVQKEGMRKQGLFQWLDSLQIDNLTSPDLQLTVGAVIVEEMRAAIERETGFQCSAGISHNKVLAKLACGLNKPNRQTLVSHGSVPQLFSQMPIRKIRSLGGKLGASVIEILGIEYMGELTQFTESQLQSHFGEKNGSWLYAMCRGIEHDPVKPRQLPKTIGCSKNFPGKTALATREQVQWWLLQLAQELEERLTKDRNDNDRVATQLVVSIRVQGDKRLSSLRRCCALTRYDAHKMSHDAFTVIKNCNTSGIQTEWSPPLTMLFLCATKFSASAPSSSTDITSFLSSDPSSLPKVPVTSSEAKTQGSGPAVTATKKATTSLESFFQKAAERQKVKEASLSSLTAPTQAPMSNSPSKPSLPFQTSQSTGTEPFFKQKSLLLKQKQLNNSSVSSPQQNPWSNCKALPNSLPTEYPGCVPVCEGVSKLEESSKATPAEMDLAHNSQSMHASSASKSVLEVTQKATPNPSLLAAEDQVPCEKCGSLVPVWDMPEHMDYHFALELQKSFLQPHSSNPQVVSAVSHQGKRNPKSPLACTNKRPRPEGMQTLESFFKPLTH
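Pol eta (10 nM) was preincubated with compounds for 15 min at room temperature, after which fluorescent replication substrate (50 nM final) was added to start the reaction. Fluorescence was read kinetically at 0 and 10 min.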
Pol iota inh: qHTS for Inhibitors of Polymerase Iota; Potency, µM (titrated, usually from 115 µM), most hits filed as inhibitors; hit rate 1% among 390,000; Pol iota fluorescent replication assay, 10 min
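Pol iota at 10 nM preincubated 15 min with compounds at room temperature; reaction started with fluorescent substrate, 50 nM final. Fluorescence read kinetically at 0 and 10 min; buffer-only wells as negative control.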
Large screens that a line does not name were inactive. Calls follow the shape of the dose curve; as a rule, active = well fitted curve in the direction sought with a large enough effect; inconclusive = small, poorly fitted or top-dose-only effect, or another doubt; inactive = no such curve, though single readings can be large; an effect the other way counts as inactive or inconclusive.

CC1(C)Cc2c(sc3[nH]c(=S)n(Cc4ccco4)c(=O)c23)CO1	none
Cc1ccc(NC(=O)COc2ccccc2C(=O)Nc2ccccc2)cc1	none (no result: WRN helicase inh, POLB inh, Pol eta inh)
COc1ccc(CN(Cc2ccccc2)C(C)=O)cc1COc1ccc(NC(C)=O)cc1	none (no result: WRN helicase inh, POLB inh, Pol eta inh)
Cc1cccc(-n2ccc(=O)c(C(=O)Nc3ccc(S(=O)(=O)Nc4nccs4)cc3)n2)c1	POLB inh 89.1µM, Pol eta inh inconclusive
COc1cc(OC)c(-c2nn3c(-c4n[nH]c5c4CCC5)nnc3s2)cc1OC	none (no result: WRN helicase inh, POLB inh, Pol eta inh)
Cc1ccc(/C=C/C(=O)O)cc1S(=O)(=O)Nc1ccccc1C(=O)O	POLB inh inconclusive, Pol eta inh 44.7µM
CCC(=O)Nc1ccc(C(=O)NNC(=O)C(c2ccccc2)c2ccccc2)cc1	POLB inh 45µM, Pol eta inh inconclusive
CC(=O)OCCCNc1cc(SCc2ccco2)c2nonc2c1[N+](=O)[O-]	POLK inh 13µM, WRN helicase inh 22µM, POLB inh 14µM, FEN1 inh 56µM, Pol eta inh 22µM, Pol iota inh 3.2µM
N#CCCn1c(=O)c(-c2ccc(Cl)cc2)nc2cnc(N3CCNCC3)nc21	none (no result: WRN helicase inh, POLB inh, FEN1 inh, Pol eta inh, Pol iota inh)
O=C1c2ccc(Oc3ccc([N+](=O)[O-])cc3)cc2C(=O)N1CCO	none
CC(C)N1CCc2c(sc(NC(=O)c3ccc4ccccc4c3)c2C(N)=O)C1	FEN1 inh inconclusive
CCCCC[C@H](O)/C=C/[C@H]1C=CC(=O)[C@@H]1C/C=C\CCCC(=O)O	POLB inh 3.16µM (no result: WRN helicase inh, FEN1 inh, Pol eta inh, Pol iota inh)
O=C(O)c1cccc(NC(=S)NC(NC(=O)c2cccc([N+](=O)[O-])c2)C(Cl)(Cl)Cl)c1 (configuration not stated)	WRN helicase inh inconclusive, POLB inh inconclusive, Pol eta inh 56µM
Cc1ccc(-c2nnc(SCC(=O)NCCC(C)C)nc2-c2ccc(C)cc2)cc1	Pol iota inh inconclusive (no result: WRN helicase inh)
CN(c1ccc(C(=O)NCCSCc2ccco2)cc1)S(C)(=O)=O	POLB inh 1µM
O=C(O)c1ccccc1NCc1cccnc1	none (no result: POLB inh)
Cc1nnc(SCC2=C(C(=O)O)N3C(=O)C(NC(=O)Cc4ccccc4)C3SC2)s1 (configuration not stated)	POLK inh inconclusive, Pol eta inh 22.4µM, Pol iota inh inconclusive (no result: POLB inh)
O=C(Nc1nnc(C2CCCCC2)s1)C1CC(=O)N(c2ccccc2)C1 (configuration not stated)	none
CN(CCCS(=O)(=O)[O-])c1ccc(/C=C/c2ccc3ccccc3[n+]2C)cc1	Pol iota inh inconclusive
CCCN1CCC(=O)N(C(CSc2ccc(OC)cc2)c2ccccc2)CC1 (configuration not stated)	none (no result: WRN helicase inh, POLB inh, Pol eta inh)
COc1cccc(NS(=O)(=O)c2ccc(S(=O)(=O)N3CCCC3)cc2)c1	none (no result: POLB inh)
CCc1nnc(NC(=O)CSc2nc(-c3ccccc3)cc(-c3ccc(F)cc3)c2C#N)s1	none
CCOc1ccc(/C=C2\SC(=S)N(NS(=O)(=O)c3ccc(C)cc3)C2=O)cc1OC	Pol eta inh inconclusive
Cc1cc(C)n2c(=S)[nH]nc2n1	WRN helicase inh 56.2µM
O=C(Nc1cc([N+](=O)[O-])ccc1O)c1cccc([N+](=O)[O-])c1	none
CCc1ccc(NC(=O)c2ccc3c(c2)C(=O)N(Cc2ccco2)C3=O)cc1	POLK inh 50.1µM, POLB inh 20µM, Pol eta inh 20µM, Pol iota inh inconclusive
CC(C)C(=O)Nc1ccc(-c2nnc(-c3ccccc3)o2)cc1	POLB inh 45µM
O=c1c2c(-c3ccco3)csc2nc(SCc2cn3cccnc3n2)n1-c1ccccc1	WRN helicase inh 56.2µM, Pol eta inh 11.2µM, Pol iota inh inconclusive
Cc1c(NC(=O)c2ccc3c(c2)C(=O)N(Cc2ccco2)C3=O)cccc1C(=O)O	POLK inh inconclusive, POLB inh inconclusive, Pol eta inh 31.6µM, Pol iota inh inconclusive
COC(=O)c1sc(N)c(C(=O)OC)c1COC(=O)C1CC(=O)N(Cc2ccco2)C1 (configuration not stated)	WRN helicase inh inconclusive, POLB inh 11.2µM, Pol eta inh 79.4µM, Pol iota inh inconclusive
Cc1ccc(NC(=O)CSc2nc3[nH]c(=O)cc(O)c3s2)c(Br)c1	none (no result: POLB inh)
COC(=O)C1=C[C@@H](C(=O)OC)C2C3=C(C(=O)[C@@]2(C)NC(=O)c2ccccc2)[C@H](C)n2c(=O)n(-c4ccccc4)c(=O)n2[C@@H]3C1 (some centres not stated)	none (no result: WRN helicase inh, POLB inh, Pol eta inh)
CC[C@H](C)[C@H](NC(=O)[C@H](CCC(=O)O)NC(=O)CNC(=O)[C@H](CCCCN)NC(=O)[C@H](CCC(=O)O)NC(=O)[C@H](CCSC)NC(=O)[C@H](CCSC)NC(=O)[C@H](CCSC)NC(=O)[C@H](CCC(=O)O)NC(=O)CNC(=O)[C@H](CO)NC(=O)[C@H](CO)NC(=O)[C@H](CO)NC(=O)[C@@H](N)CC(N)=O)C(=O)N[C@@H](CCCCN)C(=O)O	none (no result: WRN helicase inh, POLB inh, FEN1 inh, Pol eta inh, Pol iota inh)
CCOC(=O)c1c(NC(=O)CSc2nnnn2-c2ccccc2)sc2c1CCC(C)C2 (configuration not stated)	none

Source: PubChem
